# Experimental data reported in PubChem BioAssay (NCATS).
# “And” between values parts separate entries of the source, which are not always exact repeats. Identical values can stand only once. Results filed as inconclusive are left out. The source made the active and inactive calls. Unless noted, the call rests on the fitted dose curve; in most records, active means well fitted curve in the direction sought with a large enough effect; inconclusive means small, poorly fitted or top-dose-only effect, or another doubt; inactive means no such curve, though single readings can be large; an effect the other way counts as inactive or inconclusive.
# Tests used:
# [1] = qHTS for small molecule inhibitors of Yes1 kinase: Counter Assay (AID 686950);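 further: no kinase present so only ADP-Glo detection of a fixed ADP amount is tested; luminescence from ADP-Glo reporting ADP in a fixed ATP and ADP mixture; 0% = DMSO wells with ATP plus ADP and -100% = ATP-only wells without ADP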
# In short: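 Luminescence read-out from ADP-Glo quantifies a fixed ADP amount (0.02 mM ADP with 0.08 mM ATP) after 60 min at room temperature; signal is normalized between DMSO wells with ATP/ADP and with 0.1 mM ATP alone.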
# [2] = qHTS for compounds that reverse cellular toxicity of Amyloid beta (A-beta) peptide in yeast: LOPAC Validation Assay (AID 720559);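 further: plate controls were DMSO for no effect and equimolar ferric chloride plus clioquinol rescue for full effect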
# In short: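 Medium dispensed, compounds pinned, A-beta yeast suspension added; plates held at 30 C for 48 hr; absorbance measured at 600 nm to gauge growth; values scaled between DMSO and FeCl3/clioquinol (equimolar) controls.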
# [3] = molecular target: T1, Hexokinase-4 (Homo sapiens) + Glucokinase regulatory protein (Homo sapiens) (UniProt P35557+Q14397); test: qHTS assay for inhibitors of recombinant human GCK-GKRP interaction: Diaphorase-coupled assay (AID 743205)
# T1 sequence (P35557 whole entry, looked up): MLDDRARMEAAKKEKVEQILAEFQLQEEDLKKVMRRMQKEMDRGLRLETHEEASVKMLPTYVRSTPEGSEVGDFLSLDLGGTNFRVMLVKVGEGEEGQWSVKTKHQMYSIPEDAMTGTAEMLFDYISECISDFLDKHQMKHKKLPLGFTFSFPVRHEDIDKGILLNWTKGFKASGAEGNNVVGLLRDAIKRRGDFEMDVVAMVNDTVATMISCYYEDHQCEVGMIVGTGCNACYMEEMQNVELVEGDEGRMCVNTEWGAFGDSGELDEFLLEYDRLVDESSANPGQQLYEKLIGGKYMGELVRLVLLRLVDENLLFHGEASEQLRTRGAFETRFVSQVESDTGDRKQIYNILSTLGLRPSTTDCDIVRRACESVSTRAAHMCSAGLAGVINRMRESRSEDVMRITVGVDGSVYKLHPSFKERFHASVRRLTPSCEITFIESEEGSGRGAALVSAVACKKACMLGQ
# T1 sequence (Q14397 whole entry, looked up): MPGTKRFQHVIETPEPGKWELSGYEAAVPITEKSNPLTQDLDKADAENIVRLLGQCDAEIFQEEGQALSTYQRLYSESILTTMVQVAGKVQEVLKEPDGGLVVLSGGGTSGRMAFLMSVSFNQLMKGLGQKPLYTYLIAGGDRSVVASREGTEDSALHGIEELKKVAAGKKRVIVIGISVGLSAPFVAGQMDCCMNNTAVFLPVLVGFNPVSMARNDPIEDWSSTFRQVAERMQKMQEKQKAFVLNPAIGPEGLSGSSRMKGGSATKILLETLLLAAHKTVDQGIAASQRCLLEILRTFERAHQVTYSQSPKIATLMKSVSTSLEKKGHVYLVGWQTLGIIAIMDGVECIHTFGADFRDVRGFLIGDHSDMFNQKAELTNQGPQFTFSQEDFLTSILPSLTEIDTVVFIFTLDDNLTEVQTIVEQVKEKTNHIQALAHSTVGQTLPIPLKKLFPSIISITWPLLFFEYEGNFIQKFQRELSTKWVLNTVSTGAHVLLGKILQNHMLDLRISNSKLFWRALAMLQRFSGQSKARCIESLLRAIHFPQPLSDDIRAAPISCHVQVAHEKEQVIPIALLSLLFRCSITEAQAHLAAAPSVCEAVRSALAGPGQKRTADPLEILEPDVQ
# In short: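 25 mM Hepes pH 7.6, 5 mM glucose, 0.4 mM ATP, 4 U/ml G6PDH; 10 nM each GST-GCK/FLAG-GKRP. Kinetic fluorescence read, 1/min × 30 min. Normalized: DMSO ± enzyme = max/min.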
# [4] = molecular target: T1, Hexokinase-4 (Homo sapiens) + Glucokinase regulatory protein (Homo sapiens); test: qHTS assay for inhibitors of recombinant human GCK-GKRP interaction: ADP-Glo assay (AID 743206);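 further: plate controls were DMSO plus enzyme for no effect and no enzyme for full effect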
# In short: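 GST-GCK and FLAG-GKRP (15 nM each in the dispensed mix, with 2 uM S6P) react with 0.4 mM ATP and 5 mM glucose (final) in Hepes pH 7.6 for 60 min at room temperature. ADP is measured by ADP-Glo luminescence.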
# [5] = molecular target: T1, Hexokinase-4 (Homo sapiens) + Glucokinase regulatory protein (Homo sapiens); test: qHTS assay for inhibitors of recombinant human GCK-GKRP interaction: HTRF assay (AID 743207);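 further: 0% = DMSO with GCK present and -100% = DMSO wells lacking GCK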
# In short: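 5 nM GST-GCK + 5 nM FLAG-GKRP + 2 uM S6P, pH 7.1 buffer (25 mM Hepes, 2 mM MgCl2, 25 mM KCl, 1 mM DTT, Tween/BSA); pin-transferred cpd; anti-FLAG XL665/anti-GST K; 60 min RT; HTRF.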
# [6] = qHTS Assay for Identifying Gametocytocidal Compounds (AID 743244);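 further: on the % scale 0 is the no-effect control and ±100 the full control effect; actives lower the fluorescent signal which means gametocytes are killed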; conditions: P. falciparum 3D7 stage III-V gametocytes, alamarBlue, 72 h; max response: stronger effect = lower value
# In short: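 In this qHTS viability screen, late-stage 3D7 gametocytes are incubated with compound for 72 h, then with alamarBlue for 24 h; reduced resorufin fluorescence marks killing.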
# [7] = qHTS profiling for inhibitors of Plasmodium falciparum (DD2) proliferation (AID 743323; call rule not given here); conditions: lower = more inhibition; at 28.7 µM (top of the series) unless noted
# In short: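 Parasite DNA quantified by SYBR Green fluorescence (ex 485, em 535 nm) after saponin/Triton lysis and overnight dark incubation. Cultures: 0.3% parasitemia, 2.5% hematocrit, 72 h, 37 C; data scaled between DMSO and 0.29 uM artemisinin.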
# [8] = qHTS profiling for inhibitors of Plasmodium falciparum (HB3) proliferation (AID 743324); conditions: Plasmodium falciparum HB3 blood-stage proliferation; at 28.7 µM (top of the series) unless noted;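 further: 100% = DMSO vehicle wells and 0% = artemisinin-treated control wells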
# In short: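 P. falciparum HB3 grown in erythrocytes (0.3% parasitemia, 2.5% hematocrit final) with compound for 72 h at 37 C, 5% CO2. Parasite DNA detected by SYBR Green after saponin/triton lysis overnight; normalized to 0.29 uM artemisinin and DMSO.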
# [9] = qHTS profiling of the MIPE4 collection as inhibitors of Plasmodium falciparum (3D7) proliferation (AID 743344; call rule not given here;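 further: scaled between DMSO vehicle wells and 0.29 µM artemisinin as full inhibition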); conditions: P. falciparum 3D7 in erythrocytes, SYBR Green DNA fluorescence, 72 h; at 28.5 µM (top of the series) unless noted
# In short: (§1)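 Erythrocytes infected with P. falciparum (0.3% parasitemia, 2.5% hematocrit) incubated with compounds 72 h at 37 C, 5% CO2. Lysis with saponin/Triton buffer containing SYBR Green I, overnight at room temperature in the dark; DNA fluorescence (485/535 nm) normalised to 0.29 uM artemisinin and DMSO.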
# [10] = qHTS profiling of the MIPE4 collection as inhibitors of Plasmodium falciparum (DD2) proliferation (AID 743345; call rule not given here); conditions: P. falciparum Dd2 in erythrocytes, SYBR Green DNA, 72 h; at 28.5 µM (top of the series) unless noted
# In short: as §1
# [11] = qHTS profiling of the MIPE4 collection as inhibitors of Plasmodium falciparum (DD2) proliferation (Rep 2) (AID 743346; call rule not given here); conditions: P. falciparum Dd2 in erythrocytes, SYBR Green DNA, 72 h; at 28.5 µM (top of the series) unless noted
# In short: as §1
# [12] = qHTS profiling of the MIPE4 collection as inhibitors of Plasmodium falciparum (HB3) proliferation (AID 743347; call rule not given here;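 further: plate controls were DMSO vehicle wells for no effect and artemisinin wells for full effect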); conditions: P. falciparum HB3 in erythrocytes, SYBR Green DNA, 72 h; at 28.5 µM (top of the series) unless noted
# In short: as §1
# [13] = High-throughput drug toxicity screening in the BPDCN cell line Gen2.2 (AID 1224824; call rule not given here;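 further: cells exposed to compounds for 48 h before reading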); conditions: Gen2.2 BPDCN cells; at 45.8 µM (top of the series) unless noted
# In short: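 Seed 500 exponentially growing Gen2.2 cells/well; add compounds by pin tool; incubate 48 h, 37 °C, 5% CO2; add CellTiter-Glo, 15 min RT; read luminescence. % activity vs DMSO (100%) and bortezomib (0%).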
# [14] = molecular target: Tyrosine-protein kinase Yes (Homo sapiens) (UniProt P07947); test: qHTS for small molecule inhibitors of Yes1 kinase: Primary Screen (AID 686947); further: nearly all actives have a fitted effect of over 60% in size; further: potency means the concentration at half of the fitted maximal effect
# Chain of Tyrosine-protein kinase Yes (Homo sapiens) (P07947 whole entry, looked up): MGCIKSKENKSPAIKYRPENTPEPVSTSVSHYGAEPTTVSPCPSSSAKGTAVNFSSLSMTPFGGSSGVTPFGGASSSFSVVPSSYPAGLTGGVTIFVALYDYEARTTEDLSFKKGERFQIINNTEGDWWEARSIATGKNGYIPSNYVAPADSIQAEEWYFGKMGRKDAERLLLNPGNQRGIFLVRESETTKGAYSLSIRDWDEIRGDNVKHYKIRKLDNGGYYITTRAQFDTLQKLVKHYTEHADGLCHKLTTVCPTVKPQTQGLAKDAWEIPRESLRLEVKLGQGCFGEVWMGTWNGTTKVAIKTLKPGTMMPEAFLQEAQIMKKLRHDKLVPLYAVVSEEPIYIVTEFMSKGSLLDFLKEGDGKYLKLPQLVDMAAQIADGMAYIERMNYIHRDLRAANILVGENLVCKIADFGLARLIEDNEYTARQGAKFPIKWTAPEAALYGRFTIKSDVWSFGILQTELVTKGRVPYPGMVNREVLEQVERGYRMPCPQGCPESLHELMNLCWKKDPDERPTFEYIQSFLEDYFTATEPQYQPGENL
# In short: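 Yes1 (4 nM) preincubated 20 min with compound, then 60 min room-temperature reaction with 0.1 mM ATP and 0.3 mg/mL poly(E4Y) in pH 7.5 Tris, 10 mM MgCl2. ADP measured by ADP-Glo luminescence, normalised to enzyme/no-enzyme controls.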
# [15] = molecular target: Peroxisome proliferator-activated receptor alpha (Homo sapiens) (UniProt Q07869); test: qHTS assay for small molecule agonists of the peroxisome proliferator-activated receptor alpha (PPARalpha) signaling pathway (AID 651778); conditions: PathHunter PPARalpha complementation, chemiluminescence, 6 h; stronger effect = higher value; further: % of control where 0% means no effect
# Chain of Peroxisome proliferator-activated receptor alpha (Homo sapiens) (Q07869 whole entry, looked up): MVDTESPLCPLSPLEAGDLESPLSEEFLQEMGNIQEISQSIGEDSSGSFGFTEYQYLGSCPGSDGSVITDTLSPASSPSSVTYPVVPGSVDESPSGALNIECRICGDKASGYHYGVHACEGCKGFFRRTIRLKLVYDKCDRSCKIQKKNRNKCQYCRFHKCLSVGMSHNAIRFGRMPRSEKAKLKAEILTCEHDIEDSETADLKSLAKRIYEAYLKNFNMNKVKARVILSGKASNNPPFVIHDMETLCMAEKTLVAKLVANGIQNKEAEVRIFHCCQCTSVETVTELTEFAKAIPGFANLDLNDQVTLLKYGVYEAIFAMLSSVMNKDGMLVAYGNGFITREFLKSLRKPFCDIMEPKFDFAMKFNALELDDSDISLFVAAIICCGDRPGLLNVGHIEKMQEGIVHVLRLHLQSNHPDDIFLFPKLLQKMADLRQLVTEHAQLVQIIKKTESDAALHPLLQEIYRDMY
# In short: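 Chemiluminescence from complemented enzyme reported PPARalpha activation in cells after 6 hr of compound treatment at 37 C. The detection reagent was incubated for 60 min at room temperature, and compounds were scored as agonists.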
# [16] = qHTS assay for small molecule agonists of the antioxidant response element (ARE) signaling pathway measured by Nrf2-dependant transcriptional activity (AID 720636; active means well fitted curve in the direction sought with a large enough effect in the repeat runs; an effect the other way counts as inactive or inconclusive; further: % of control where 0% means no effect)
# In short: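 Quantitative HTS format in HepG2 cells stably expressing an ARE-luciferase reporter; 16 hr compound treatment at 37 C, luciferase signal detected with ONE-Glo.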
# [17] = qHTS assay for small molecule agonists of the antioxidant response element (ARE) signaling pathway measured by Nrf2-dependant transcriptional activity - cell viability counter screen (AID 720653; active means well fitted curve in the direction sought with a large enough effect in the repeat runs; an effect the other way counts as inactive or inconclusive; further: on the % scale 0 is the no-effect control and ±100 the full control effect); conditions: ARE-bla HepG2 viability, CellTiter-Glo ATP luminescence, 16 h; max response: stronger effect = lower value
# In short: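 Cytotoxicity counter screen: intracellular ATP quantified by CellTiter-Glo luminescence in the same ARE-bla HepG2 plates, after 16 h compound exposure and a 2 h beta-lactamase substrate step.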
# [18] = qHTS assay for cell viability of HEK293 cells (AID 743288); conditions: ATP luminescence (CellTiter-Glo), 18 h; max response: stronger effect = lower value; further: nearly all actives have a fitted effect of over 50% in size; further: potency means the concentration at half of the fitted maximal effect; on max response: on the % scale 0 is the no-effect control and ±100 the full control effect
# In short: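 HEK293 parental, 2,000 cells/well; ≥5 h pre-incubation 37 C; pintool compound addition; 18 h, 37 C; CellTiter-Glo 30 min RT; luminescence read.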
# [19] = qHTS for Activators of Parkin Expression: LOPAC Validation Assay (NLuc Reporter) (AID 720572;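 further: 0% = DMSO and 100% = positive control compound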)
# In short: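 Parkin promoter-driven FLuc/NLuc neuronal reporter cells; 24 h plating, 7-pt dose response, 24 h at 37 C/5% CO2; FLuc then NanoLuc reagent, 10 min each, luminescence; DMSO/positive control normalized.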
# [20] = molecular target: Nuclear receptor ROR-gamma (Homo sapiens) (UniProt P51449); test: qHTS assay for small molecule antagonists of the retinoid-related orphan receptor gamma (ROR-gamma) signaling pathway (AID 651802);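 further: CHO cells with doxycycline-induced ROR-gamma expression; luciferase reporter luminescence driven by ROR response element; on the % scale 0 is the no-effect control and ±100 the full control effect; nearly all actives have a fitted effect of over 60% in size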
# Chain of Nuclear receptor ROR-gamma (Homo sapiens) (P51449 whole entry, looked up): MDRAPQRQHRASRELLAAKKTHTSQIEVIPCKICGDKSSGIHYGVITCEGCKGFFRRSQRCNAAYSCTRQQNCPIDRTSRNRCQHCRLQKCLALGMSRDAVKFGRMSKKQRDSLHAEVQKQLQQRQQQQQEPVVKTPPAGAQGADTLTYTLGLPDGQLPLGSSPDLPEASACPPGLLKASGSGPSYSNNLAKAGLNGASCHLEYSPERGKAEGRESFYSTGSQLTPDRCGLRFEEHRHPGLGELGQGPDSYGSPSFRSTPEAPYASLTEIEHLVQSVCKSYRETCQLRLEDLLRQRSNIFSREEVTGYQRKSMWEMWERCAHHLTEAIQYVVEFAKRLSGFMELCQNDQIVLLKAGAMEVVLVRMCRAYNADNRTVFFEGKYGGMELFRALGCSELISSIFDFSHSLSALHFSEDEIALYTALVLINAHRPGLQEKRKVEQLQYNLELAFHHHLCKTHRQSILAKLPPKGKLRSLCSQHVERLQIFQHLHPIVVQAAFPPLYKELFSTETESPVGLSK
# In short: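 CHO, TET-inducible ROR + RORE-LUC reporter, 1536-well qHTS. Compound pinned, doxycycline added, 16hr 37C/5% CO2. ONE-Glo, 30 min RT, luminescence; signal drop scored as antagonism.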
smiles,measurement,setting,value
CC(C)c1ccc2c(c1)c(SC(C)(C)C)c(CC(C)(C)C(=O)O)n2Cc1ccc(Cl)cc1,outcome,[1],inactive
same,outcome,[2],inactive
same,outcome,[3],inactive
same,outcome,[4],inactive
same,outcome,[5],inactive
same,max response,[6],14.3% (inactive) and 21.6% (inactive)
same,"activity, percent of control",[7],27.3%
same,"remaining proliferation (% of control), lower = more inhibition",[8],22.8%
same,"parasite growth, % of DMSO control",[9],21.7%
same,"parasite growth remaining, % of DMSO control (lower = more inhibition)",[10],42.3%
same,"parasite growth, % of control (lower = inhibition)",[11],22%
same,"growth, % of control",[12],11.8%
same,"cell viability, % of control (lower = more cytotoxic)",[13],111%
CCN(CC)CCOc1ccc(Nc2ncc3cc(-c4c(Cl)cccc4Cl)c(=O)n(C)c3n2)cc1,Potency,[14],9.72 pM (active)
same,outcome,[1],inactive
same,"activity, percent of control",[7],1.4%
same,"remaining proliferation (% of control), lower = more inhibition",[8],-0.176%
same,"parasite growth, % of DMSO control",[9],6.09%
same,"parasite growth remaining, % of DMSO control (lower = more inhibition)",[10],8.57%
same,"parasite growth, % of control (lower = inhibition)",[11],10.6%
same,"growth, % of control",[12],4.26%
same,"cell viability, % of control (lower = more cytotoxic)",[13],4.53%
COc1cc(OC)c(C(=O)CCCN2CCCC2)c(OC)c1,max response,[15],-0.755% (inactive)
same,Potency,[16],inactive
same,max response,[17],-3.27% (inactive)
same,max response,[6],4.14% (inactive)
same,max response,[18],-5.06% (inactive)
same,"parasite growth, % of DMSO control",[9],90.8%
same,"parasite growth remaining, % of DMSO control (lower = more inhibition)",[10],120%
same,"parasite growth, % of control (lower = inhibition)",[11],38.2%
same,"growth, % of control",[12],75.7%
same,"cell viability, % of control (lower = more cytotoxic)",[13],165%
Cc1cc(O)c2c(c1)C(=O)c1cc(O)cc(O)c1C2=O,max response,[15],-5.19% (inactive) and -6.73% (inactive)
same,outcome,[2],inactive
same,outcome,[19],inactive
same,outcome,[3],inactive
same,outcome,[4],inactive
same,outcome,[5],inactive
same,max response,[6],14.5% (inactive)
same,Potency,[18],44.7 µM (active)
same,"growth, % of control",[12],98.6%
same,"cell viability, % of control (lower = more cytotoxic)",[13],207%
NS(=O)(=O)c1cc(C(=O)O)c(NCc2ccco2)cc1Cl,outcome,[20],inactive
same,Potency,[14],inactive
same,outcome,[1],inactive
same,Potency,[16],inactive
same,max response,[17],0.113% (inactive) and -9.05% (inactive)
same,max response,[6],3.33% (inactive)
same,max response,[18],5.51% (inactive) and -8.33% (inactive)
same,"parasite growth, % of DMSO control",[9],58.2%
same,"parasite growth remaining, % of DMSO control (lower = more inhibition)",[10],103%
same,"growth, % of control",[12],84.6%
same,"cell viability, % of control (lower = more cytotoxic)",[13],75.9%
CC(=O)N1CCN(c2ccc(OC[C@H]3CO[C@](Cn4ccnc4)(c4ccc(Cl)cc4Cl)O3)cc2)CC1,max response,[15],-0.168% (inactive)
same,outcome,[19],inactive
same,Potency,[16],inactive
same,max response,[17],-20.7% (inactive)
same,outcome,[3],inactive
same,outcome,[4],inactive
same,outcome,[5],inactive
same,"parasite growth, % of DMSO control",[9],10.3%
same,"growth, % of control",[12],6.71%
same,"cell viability, % of control (lower = more cytotoxic)",[13],64.7%
CS(=O)(=O)OCCCCOS(C)(=O)=O,max response,[15],-1.17% (inactive) and -9.71% (inactive) and -0.247% (inactive)
same,outcome,[20],inactive
same,Potency,[16],inactive
same,max response,[17],-5.06% (inactive) and -4.65% (inactive) and 2.24% (inactive)
same,max response,[6],7.28% (inactive)
same,max response,[18],-9.44% (inactive) and 3.38% (inactive) and -6.4% (inactive)
same,"parasite growth, % of DMSO control",[9],89.8%
same,"parasite growth remaining, % of DMSO control (lower = more inhibition)",[10],77.1%
same,"parasite growth, % of control (lower = inhibition)",[11],79.3%
same,"growth, % of control",[12],106%
same,"cell viability, % of control (lower = more cytotoxic)",[13],84.6%
O=c1c(O)c(-c2ccc(O)cc2O)oc2cc(O)cc(O)c12,max response,[15],-3.16% (inactive)
same,outcome,[2],inactive
same,outcome,[19],inactive
same,Potency,[16],inactive
same,max response,[17],6.53% (inactive)
same,outcome,[3],inactive
same,outcome,[4],inactive
same,max response,[6],11.7% (inactive)
same,max response,[18],-9.35% (inactive)
same,"parasite growth, % of DMSO control",[9],80.8%
same,"parasite growth remaining, % of DMSO control (lower = more inhibition)",[10],71%
same,"parasite growth, % of control (lower = inhibition)",[11],111%
same,"growth, % of control",[12],99.8%
same,"cell viability, % of control (lower = more cytotoxic)",[13],74.1%
